Experimental data reported in PubChem BioAssay AID2521 (Sanford-Burnham Center for Chemical Genomics, 2010).
The campaign covered roughly 330,000 compounds. About 1,100 (0.33%) were called active.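 How the source made its calls: active means inhibition above about 40% at 20 µM (limit read from the data); inactive means the rest.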 For the sample, actives were picked, then their nearest neighbours and some compounds at random.

What follows are molecules tested against Apelin receptor (Homo sapiens) (UniProt P35414) (assay: antagonists of human apelin receptor APJ, primary screen, CHO-K1 cells, beta-arrestin complementation, luminescence (AID 2521;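 further: cells challenged with 10 nM apelin-13 agonist together with compound; plate controls were apelin-13 plus DMSO wells for no effect and DMSO wells lacking apelin-13 for full effect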)). Conditions: at 20 µM, active compounds read high.
Sequence of Apelin receptor (Homo sapiens) (P35414 whole entry, looked up): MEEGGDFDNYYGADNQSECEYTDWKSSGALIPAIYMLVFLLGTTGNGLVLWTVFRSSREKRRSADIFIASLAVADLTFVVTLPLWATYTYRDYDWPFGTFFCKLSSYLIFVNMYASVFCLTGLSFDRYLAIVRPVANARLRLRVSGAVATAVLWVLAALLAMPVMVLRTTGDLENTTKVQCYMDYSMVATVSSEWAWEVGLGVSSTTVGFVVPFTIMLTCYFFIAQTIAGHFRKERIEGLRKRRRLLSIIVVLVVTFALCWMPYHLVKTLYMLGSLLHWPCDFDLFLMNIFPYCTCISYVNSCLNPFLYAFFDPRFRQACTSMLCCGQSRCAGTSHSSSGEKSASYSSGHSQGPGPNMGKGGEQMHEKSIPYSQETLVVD
In the case of Cc1cccc(N2CCN(S(=O)(=O)c3ccc4[nH]c(=O)c(=O)[nH]c4c3)CC2C)c1 (stereo unspecified), the inhibition is reported as 0.293% (inactive). In the case of COc1ccc(C(=O)C[n+]2ccc(N)c(C)c2C)cc1, the inhibition is reported as 4.36% (inactive). For CCOC(=O)c1cnc2nc(SCc3ccccc3Cl)[nH]n2c1=O, the inhibition was -11.5% (inactive). In the case of N#CCCN(CCC#N)c1nnc(-c2ccccc2)s1, the inhibition is reported as 1.67% (inactive). With Cn1cc[n+](C)c1COc1ccc(C=O)cc1 the inhibition was -7.79% (inactive). With O=C(Cc1c(Cl)cccc1Cl)NC1CC1 the inhibition was 14.9% (inactive). O=C1Nc2ccc([N+](=O)[O-])cc2C1=Nc1cccc(CO)c1 was tested, and the inhibition was 66% (active). In the case of O=S(=O)(c1ccc(NC(=S)NN=C(C2CC2)C2CC2)cc1)N1CCOCC1, the inhibition is reported as -24.4% (inactive). For CCCCCCNC(=O)CSc1nccn1Cc1ccccc1, the inhibition was 15.6% (inactive). For O=c1ccc2c(-c3ccccc3S(=O)(=O)O)c3ccc(O)c(O)c3oc-2c1O, the inhibition was 49.3% (active). With O=C(NNc1cc(Cl)ccc1Cl)c1cccnc1Cl the inhibition was -13.7% (inactive). Cn1cccc1C(=O)OCC(=O)c1ccc(Br)s1 was tested, and the inhibition was 6.14% (inactive). In the case of Cc1cc(CNCc2c(C(=O)N(C)Cc3ccccc3)nc3ccccn23)nn1C, the inhibition is reported as 12.9% (inactive). For CC(=O)Nc1ccc(NC(=O)CSC2=NS(=O)(=O)c3ccccc3N2)cc1, the inhibition was 17.4% (inactive). In the case of Cc1cccc(N2CCC(NCc3c(C(=O)N4CCCCC4)nc4c(C)cccn34)CC2)c1, the inhibition is reported as -3.54% (inactive). In the case of Cn1cnc2c1c(=O)n(Cc1c(Cl)cccc1Cl)c(=O)n2C, the inhibition is reported as -5.54% (inactive). In the case of Cc1cc(C(=O)CC#N)c(C)n1-c1c(C)n(C)n(-c2ccccc2)c1=O, the inhibition is reported as 9.25% (inactive). For CCN(CC)CCCSc1nc2ccccc2s1, the inhibition was 5.23% (inactive). With CS(=O)(=O)N1CCc2cc(C(=O)Nc3ccccc3)ccc21 the inhibition was 6.74% (inactive). COc1cc2c(cc1OC)C(C)N(S(=O)(=O)c1cnc(Cl)c(Cl)c1)CC2 (stereo unspecified) was tested, and the inhibition was -23.5% (inactive). CSCCC(NC(=O)COc1ccccc1)C(=O)OCC(=O)c1cc2ccccc2o1 (stereo unspecified) was tested, and the inhibition was 56.3% (active). In the case of Cc1ccc(-n2c(C)cc(C(=O)CSc3nnc4ccccn34)c2C)cc1, the inhibition is reported as -19.2% (inactive). CN(C)CCOc1cccc(Br)c1 was tested, and the inhibition was 7.12% (inactive). With CC(Oc1ccccc1F)C(=O)NN (stereo unspecified) the inhibition was -7.83% (inactive). With CC(=O)Nc1ccc(NC(=O)c2sc3nc4c(c(-c5ccc(C)cc5)c3c2N)CCC4)cc1 the inhibition was 41.5% (active). With Cc1c(NC(=O)CSc2cccc3cccnc23)c(=O)n(-c2ccccc2)n1C the inhibition was 21.8% (inactive). O=C(NNC(=S)NC1CC2CCC1C2)c1ccc(Cl)cc1 (stereo unspecified) was tested, and the inhibition was -4.76% (inactive). With CN=C1C=C/C(=N/N=c2\ccn(O)cc2C)C=C1C the inhibition was 46% (active). With Cc1cc2c(c(=O)n1C)C(C(C)C)C(C#N)=C(N)O2 (stereo unspecified) the inhibition was -2.07% (inactive). O=C(NC(=S)Nc1ccc(Cl)c(C(=O)O)c1)c1cncc(Br)c1 was tested, and the inhibition was 35.2% (inactive). In the case of CCC(C)NC(=O)N[C@@H](CCSC)C(=O)O (stereo partly specified), the inhibition is reported as 3.5% (inactive). For COc1ccc(C(=O)NCC(=O)N/N=C/c2cccnc2)cc1, the inhibition was 4.23% (inactive). Cc1ccc(S(=O)(=O)N(Cc2ccc(Cl)cc2)c2ccccc2C(=O)NCc2cccnc2)cc1 was tested, and the inhibition was -7.26% (inactive). With O=[N+]([O-])C(=c1ccc2c(c1)N1C3=C(CCCC3)CC3CCCCC31N=2)[N+](=O)[O-] (stereo unspecified) the inhibition was -3.42% (inactive). With COCCCNc1nc2ccccc2nc1NS(=O)(=O)c1ccc(F)cc1 the inhibition was 8.77% (inactive). COc1ccc(NC(C)=O)cc1NC(=O)CN1CCN(C2c3ccccc3-c3ccccc32)CC1 was tested, and the inhibition was -6.9% (inactive). With Cc1csc(NC(=S)Nc2cccc(Cl)c2)n1 the inhibition was 40.6% (active). Cn1c(=O)c2c(-c3cccc(Br)c3)c(C#N)c(N)nc2n(C)c1=O was tested, and the inhibition was -4.62% (inactive). With O=C(CSc1nnnn1C1CCCC1)N1CCCCC1 the inhibition was -7.07% (inactive). In the case of O=C(c1ccccc1F)N(Cc1ccccc1)Cc1ccccc1, the inhibition is reported as -6.53% (inactive). With Cc1ccc(NC(=O)c2sc3nc(N)c(C#N)cc3c2N)cc1 the inhibition was 5.56% (inactive). With CC(Oc1ccc(F)cc1)C(=O)Nc1cc(S(=O)(=O)N2CCOCC2)ccc1N1CCN(C)CC1 (stereo unspecified) the inhibition was 11.7% (inactive). With O=[N+]([O-])c1ccc(N(CCO)Cc2ccccc2)c([N+](=O)[O-])c1 the inhibition was -2.49% (inactive). With COc1cccc(CC2(CO)CCN(Cc3cnc(-c4cccc(C)c4)nc3)CC2)c1 the inhibition was -17.4% (inactive). With O=S(N1CCCCCC1)C12CC3CC(CC(C3)C1)C2 (stereo unspecified) the inhibition was -12.7% (inactive). With Cc1nonc1OCCn1nnnc1N the inhibition was -11.5% (inactive). With COc1cccc(NC(=O)C/C(C)=N/NC(=O)C2CCCCC2)c1 the inhibition was -8.71% (inactive). Cc1cc(C=O)c(C)n1-c1ccc(NC2CCCCC2)c([N+](=O)[O-])c1 was tested, and the inhibition was 11.5% (inactive). For CC(=O)c1c(C)[nH]c(C(=O)CN2C(=O)NC(C)(C)C2=O)c1C, the inhibition was 8.53% (inactive). Cc1ccc(C(=O)COC(=O)c2cccc(N3C(=O)c4c(C)nc5ccccc5c4C3=O)c2)cc1C was tested, and the inhibition was -8.71% (inactive). For CC(=O)c1ccc(S(=O)(=O)N(C)CCCC(=O)N(C)Cc2ccccc2F)cc1, the inhibition was -6.03% (inactive). With CC1CCN(C(=O)c2cc3nc(C4CC4)cc(C(F)(F)F)n3n2)CC1 the inhibition was 1.74% (inactive). In the case of CC(C)c1ccc(NS(=O)(=O)c2cn(C)c(=O)n(C)c2=O)cc1, the inhibition is reported as 7.41% (inactive). For CN(C)S(=O)(=O)c1cccc(NC(=S)NCc2ccc3c(c2)OCO3)c1, the inhibition was 3.11% (inactive). For Cc1ccc(C(=O)OC2=CC(=O)CC(C)(C)C2)cc1, the inhibition was -13.7% (inactive). For CCCOc1ccc(N2CC(C(=O)Nc3ccccn3)CC2=O)cc1 (stereo unspecified), the inhibition was -12.1% (inactive). For Cc1ccc(CC(=O)Nc2cccc(C#N)c2)cc1, the inhibition was 7.58% (inactive). In the case of Cc1cc(C)n(-c2nc(O)cc(=O)[nH]2)n1, the inhibition is reported as 9% (inactive). In the case of c1ccc(Cc2nn3c(Cn4cnc5ccccc54)nnc3s2)cc1, the inhibition is reported as 7.67% (inactive). In the case of O=C(CN1C(=O)NC2(CCCC2)C1=O)Nc1ccc(F)c(F)c1F, the inhibition is reported as 8.35% (inactive). In the case of O=C1C=C(c2ccccc2)CCC1, the inhibition is reported as 14.7% (inactive). In the case of COc1cc(/C=N\NC(=O)CNC(=O)c2cccc([N+](=O)[O-])c2)ccc1O, the inhibition is reported as 53.6% (active). With O=[N+]([O-])c1ccccc1S(=O)(=O)Nc1cccc2cccnc12 the inhibition was 53.5% (active). In the case of Cc1ccc(SC(C)C(=O)NCc2ccc(F)cc2)cc1 (stereo unspecified), the inhibition is reported as 16.8% (inactive). For CC(=O)/C(=N\Nc1ccc(Cl)cc1Cl)Sc1cccc2cccnc12, the inhibition was 50.3% (active). In the case of Cc1ccc(OCCCC(=O)Nc2ccc(N3CCOCC3)cc2)cc1, the inhibition is reported as 11.8% (inactive). With CCOC(=O)C1=C(NC(=S)NC(=O)c2ccccc2)c2ccccc2CC1(C)C the inhibition was -12.1% (inactive). O=C(CN1CCN(c2ccc(Cl)cc2)CC1)c1ccccc1 was tested, and the inhibition was -15.1% (inactive). O=[N+]([O-])c1cc(Cl)cc(/C=N/NC(=S)Nc2cc(S(=O)(=O)N3CCOCC3)ccc2Cl)c1O was tested, and the inhibition was 42.1% (active). CC(=O)Nc1ccc(S(=O)(=O)Nc2nc3n(n2)C(c2ccccc2)CC(=O)N3)cc1 (stereo unspecified) was tested, and the inhibition was -9.74% (inactive). With CCc1nc2cccnc2n1-c1ccc(C(=O)O)cc1 the inhibition was 1.09% (inactive). With CSCCC(NC(=O)COc1ccccc1)C(=O)OCCOc1ccc(F)cc1 (stereo unspecified) the inhibition was 4.85% (inactive). In the case of O=C1Nc2ccc(Br)cc2/C1=N/N=C/C1=C(N2CCOCC2)C(=C\c2ccccc2)/CC1, the inhibition is reported as 46.4% (active). With O=C(C1CC(=O)N(c2ccc(Br)cc2)C1)N1CCCC1 (stereo unspecified) the inhibition was -9.51% (inactive). With O=C(CSc1ncnc2c1nnn2Cc1ccc(F)cc1)NC1CCCC1 the inhibition was 23.2% (inactive). With CSCCC(NC(=O)COc1ccccc1)C(=O)OCCOc1ccc(Br)cc1 (stereo unspecified) the inhibition was 0.665% (inactive). CCNS(=O)(=O)c1ccc(NC(=O)c2cncc(Br)c2)cc1 was tested, and the inhibition was 3.77% (inactive). In the case of CCN(CC(=O)Nc1ccc(OC)cc1)C(=O)CSCc1ccc(C)cc1, the inhibition is reported as 12.9% (inactive). CCC1Nc2ncnc(N3CCN(c4ccccc4)CC3)c2N(Cc2ccc(Cl)cc2)C1=O (stereo unspecified) was tested, and the inhibition was 85.9% (active). For O=C(CSc1cccc2cccnc12)N/N=C/c1cccnc1, the inhibition was 41.8% (active). With CC(=O)C1=C(O)C(=O)N(c2ccc(Br)cc2)C1c1ccc([N+](=O)[O-])cc1 (stereo unspecified) the inhibition was 18.2% (inactive). With Cn1c(N)cc(-c2ccc(F)cc2)c(C#N)c1=O the inhibition was 16% (inactive). For CC(C)NC(=O)C(c1ccc(F)cc1)N(C(=O)CCC(=O)Nc1ccccn1)c1ccccc1F (stereo unspecified), the inhibition was 21.5% (inactive). Cc1cccc2cc3c(N)c(C(=O)N4CCCc5ccccc54)sc3nc12 was tested, and the inhibition was 95.8% (active). With CCOC(=O)c1cnc(Nc2nc3ccccc3o2)nc1CSC(=S)N1CCCCC1 the inhibition was 44.1% (active). COc1ccc(CNc2cc(C)cc(C)c2)cc1OC was tested, and the inhibition was -9.47% (inactive). For COC(=O)c1cc(NC(=O)CN2CCC(C(N)=O)(N3CCCCC3)CC2)cc(C(=O)OC)c1, the inhibition was 12.5% (inactive). In the case of CCc1c(C)sc(NC(=O)c2cccs2)c1C(N)=O, the inhibition is reported as 1.68% (inactive). In the case of Cc1ccc(C)c2[nH]c(=O)c(CN(Cc3cccnc3)C(=S)NCc3ccco3)cc12, the inhibition is reported as 5.44% (inactive). In the case of Cc1ccc(C(=O)N(CN2CCCC2=O)c2ccc(F)cc2)cc1, the inhibition is reported as -13.9% (inactive). In the case of COC(=O)Cc1ccc(OC(=O)C2CCN(S(=O)(=O)c3ccc(OC)c(OC)c3)CC2)cc1, the inhibition is reported as 11.3% (inactive). For O=C(CC1SC(=Nc2ccccc2)N(Cc2ccccn2)C1=O)Nc1cccc(Cl)c1 (stereo unspecified), the inhibition was 0.604% (inactive). For CNC(=O)Nc1cc(C(C)(C)C)no1, the inhibition was 8.23% (inactive). For COc1ccc(CCC(=O)c2ccc(OC)cc2)cc1, the inhibition was -11.9% (inactive). For Cc1csc(NC(=O)CSc2nnc(-c3cccnc3)o2)n1, the inhibition was 14.2% (inactive). For C/C(=N\NC(=O)c1ccccc1F)c1ccccn1, the inhibition was 57.1% (active).
